Assay outcomes as filed in PubChem.
Tau FP inhib: blocks human tau fibril formation measured by polarization; K18 P301L tau heparin fibrillization, Alexa594 FP, 6 h; Potency, µM (top dose mostly 57.7 µM), for the others: top-dose activity, negative = inhibition, hits mostly inhibitors; 280,000 compounds, 0.39% hits; further: nearly all actives have a fitted effect of over 55% in size
Target sequence (P10636 561-689 P618L limits assumed): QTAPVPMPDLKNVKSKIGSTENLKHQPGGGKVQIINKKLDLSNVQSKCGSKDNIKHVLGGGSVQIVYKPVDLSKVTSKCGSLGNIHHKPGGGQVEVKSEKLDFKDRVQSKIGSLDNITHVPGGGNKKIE
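Quantitative HTS format: compounds meet 15 uM recombinant K18 P301L tau and Alexa 594-tau tracer in 100 mM sodium acetate pH 7; 20 uM heparin triggers fibrillization at 37 C over 6 hr; FP gives the signal.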
NPSR antag: blocks cAMP signaling of the human neuropeptide S receptor | Potency, µM (top dose mostly 38.3 µM), for inactives: top-dose activity change, negative = inhibition, most hits filed as inhibitors | 220,000 compounds, 1% hits | CHO-NPSR cells, cAMP TR-FRET, antagonist mode | AID 1461; further: nearly all actives have a fitted effect of over 50% in size
Tau fluor cs: counter-screen for tau fibril formation inhibitors; 280,000 compounds, 0.93% hits; Potency, µM (doses to about 57.7 µM), inactives show top-dose activity change, negative = decrease; tau K18 P301L Alexa594 fluorescence, heparin fibrillization; further: nearly all actives have a fitted effect of over 55% in size
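Human tau K18 P301L (15 uM unlabeled, 0.24 uM Alexa 594-labeled) in 100 mM sodium acetate pH 7 with 20 uM heparin, 6 hr at 37 C. ThT 30 uM added, 1 hr ambient; Alexa 594 FP and total fluorescence read at 555/632 nm.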
HPGD inh: inhibitors of human 15-hydroxyprostaglandin dehydrogenase (HPGD); P15428; purified HPGD, NADH fluorescence kinetic, PGE2 substrate; Potency, µM, without a hit: at the top dose activity change, negative = inhibition, most hits filed as inhibitors; 150,000 compounds, 4.3% hits; AID 894; active means well fitted inhibition curve with a large enough effect, not every such curve was filed as active; inconclusive means small, poorly fitted or top-dose-only effect, or another doubt; inactive means no such curve, though single readings can be large or run the other way
Target sequence (P15428 whole entry, looked up): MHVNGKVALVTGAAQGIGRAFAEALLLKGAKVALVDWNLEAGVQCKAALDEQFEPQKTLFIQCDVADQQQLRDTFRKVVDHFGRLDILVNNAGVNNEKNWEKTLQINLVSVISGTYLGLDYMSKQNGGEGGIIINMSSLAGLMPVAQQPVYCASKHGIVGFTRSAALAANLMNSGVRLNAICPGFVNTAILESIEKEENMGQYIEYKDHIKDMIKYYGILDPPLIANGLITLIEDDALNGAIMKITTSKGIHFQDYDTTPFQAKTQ
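20 nM HPGD preincubated 15 min at room temperature with compound in 50 mM Tris-HCl pH 8, 0.01% Tween 20. Started with 1 mM NAD+ and 30 uM prostaglandin E2; NADH fluorescence (360/450 nm) read 5 times over 30-s intervals, last minus first.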
Tau ThT inhib: inhibitors of human tau fibril formation, thioflavin T binding. P10636. recombinant tau K18 P301L (four-repeat tau fragment), heparin-induced fibrillization, ThT fluorescence. Potency, µM (top dose mostly 57.4 µM), without a hit: at the top dose activity, negative = inhibition, usual class: inhibitors. 270,000 compounds, 2.1% hits; further: nearly all actives have a fitted effect of over 55% in size
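Recombinant human tau K18 fragment […] carrying P301L, 15 uM unlabeled plus 0.24 uM Alexa 594-labeled, was fibrillized with 20 uM heparin in 100 mM sodium acetate pH 7 for 6 hr at 37 C; 30 uM ThT fluorescence read after 1 hr.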
ALDH1A1 block: ALDH1A1 (human) enzyme inhibition; 220,000 compounds, 7.3% hits; P00352; AID 1030; Potency, µM (highest dose often 75.3 µM), for inactives: at the top dose activity, negative = inhibition, actives largely listed as inhibitors; Purified ALDH1A1, NADH fluorescence, propionaldehyde substrate; active means well fitted inhibition curve with a large enough effect, not every such curve was filed as active; inconclusive means small, poorly fitted or top-dose-only effect, or another doubt; inactive means no such curve, though single readings can be large or run the other way;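 further: plate controls were no enzyme wells and a reference inhibitor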
The depositor's hits bear a star; ? = inconclusive; . = not tested or not shown; [ ] = another dose, or the depositor's remark. Only some compounds are listed: those with a hit (about 9.5% of all), similar ones and a draw of the others. Unless noted, the call rests on the fitted dose curve; in most records, active means well fitted curve in the direction sought with a large enough effect; inconclusive means small, poorly fitted or top-dose-only effect, or another doubt; inactive means no such curve, though single readings can be large; an effect the other way counts as inactive or inconclusive. Unless noted, on the % scale 0 is the no-effect control and ±100 the full control effect; potency means the concentration at half of the fitted maximal effect.

SMILES	Tau FP inhib	NPSR antag	Tau fluor cs	HPGD inh	Tau ThT inhib	ALDH1A1 block
O=c1c2oc3ccccc3c2ncn1Cc1ccc(Cl)cc1	-7%	16%	-10%	.	-3%	0%
CCN(Cc1ccncc1)Cc1nc(-c2ccc(C(=O)OC)cc2)no1	10%	0%	6%[2.34 µM]	.	0%	-1%
CCn1c2ccccc2c2nnc(SCC(=O)N(C)C3CCS(=O)(=O)C3)nc21 (stereo not drawn)	-2%	4%	-6%	-19%	-11%	?
O=C(CCCn1c(SCC(=O)c2ccc(O)c(O)c2)nc2ccccc2c1=O)NCC1CCCO1 (stereo not drawn)	7%	?	-29%	5µM*	?	18µM*
COc1ccc(Cn2c(-c3ccc(C)cc3)c[n+]3ccccc23)cc1	1%	11%	-5%	-6%	-6%	-4%
Cc1ccccc1N1CCN(S(=O)(=O)c2nnc(NC(=O)c3ccc(C(C)C)cc3)s2)CC1	-4%	.	-17%	.	?	.
CCN1C(=O)CC(c2ccco2)Sc2ccccc21 (stereo not drawn)	4%	2%[46.1 µM]	-3%	-18%	-7%	?
COc1ccc(NC(=O)CSc2nc3ccccc3c(=O)n2CCC(=O)N2CCCCC2)cc1	-1%	-24%[46.1 µM]	-23%	-5%	-14%	16µM*
CCN(CC)C(=O)c1cc(-c2ccccc2OC)on1	-3%	-17%[46.1 µM]	-8%	?	0%	14µM*
CCCCN(C)CCCNC(=O)C1CCN(c2nc3ccc(CC)cc3s2)CC1	-13%	.	-24%	.	-16%	.
Cn1cccc1Cc1nnc(SCC(=O)Nc2ccccc2F)n1CCc1ccccc1	-4%	-11%	-13%	-14%	-12%	25µM*
O=C(O)c1cccc(NC(=S)N/N=C/c2cccnc2)c1	-5%	10%	-8%	.	-13%	25µM*
O=C(NCc1n[nH]c(=S)n1-c1ccc(F)cc1)c1ccc(S(=O)(=O)N2CCCC2)cc1	5%	16%[46.1 µM]	-5%	-26%	-5%	16µM*
Cc1cc(C)nc(NS(=O)(=O)c2ccc(NC(=O)Nc3ccccc3F)cc2)n1	0%	4%	-14%	.	-15%	7%
C/C(O)=C(\N=Nc1cc(C)ccc1O)C(N)=O	13%	9%	?	.	10µM*	?
Cc1ccc(C2=Nc3ccccc3N(C(=O)c3ccccc3)C(C)C2)cc1 (stereo not drawn)	2%	-44%	2%	-11%	-3%	-2%
N#CCOC(=O)/C=C/c1ccc2c(c1)OCO2	2%	14%	-6%	.	-17%	?
O=C(Oc1nsnc1N1CCOCC1)c1ccccc1	?	-26%[46.1 µM]	-16%	-27%	?	28µM*
NS(=O)(=O)c1cc2c(cc1Cl)NC(Cc1ccccc1)NS2(=O)=O (stereo not drawn)	4%	-18%	-3%	.	3%	?
Cc1ccc(/C([O-])=C(/C(=S)NCc2ccccc2)[n+]2ccccc2)cc1[N+](=O)[O-]	5%	-12%	-11%	.	-13%	?
BrC(=C\c1ccccc1)/C=N/N1CCN(c2ccccc2)CC1	?	-37%	?	.	20µM*	?
CCN(CC)C(=O)c1cc(-c2ccc(Cl)cc2)on1	-2%	.	-14%	.	-14%	.
CCCCCCCCCC(=O)NNC(=O)c1c(O)c2ccccc2n(CCC)c1=O	-6%	-14%	-19%	.	-17%	5%
[O-]/C(=C(\C(=S)NCc1ccccc1)[n+]1ccccc1)c1ccc(Cl)cc1	-7%	-14%	-10%	.	?	8.9µM*
N#Cc1c(NC(=O)CSc2ncn[nH]2)sc2c1CCCCC2	-13%	3%[46.1 µM]	-28%	-7%	-16%	?
O=C(N=Nc1c(O)[nH]c2ccc(Br)cc12)c1ccccc1-n1cccc1	?	13µM*	14µM*[quencher]	-13%	?	?
